# PABP1 MLLE inh = inhibitors of PABP1 MLLE–PAM2 peptide binding, primary screen, biochemical, fluorescence polarization, FITC-PAM2, GST-MLLE; inhibition, % at 20 µM; 360,000 tested, 0.36% active; AID 588489, 2011; in the data active = inhibition above about 35%, passing the limit was not always enough;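 note: plate controls were DMSO wells with GST-MLLE for no effect and wells lacking GST-MLLE protein for full effect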
# Target sequence (P11940 whole entry, looked up): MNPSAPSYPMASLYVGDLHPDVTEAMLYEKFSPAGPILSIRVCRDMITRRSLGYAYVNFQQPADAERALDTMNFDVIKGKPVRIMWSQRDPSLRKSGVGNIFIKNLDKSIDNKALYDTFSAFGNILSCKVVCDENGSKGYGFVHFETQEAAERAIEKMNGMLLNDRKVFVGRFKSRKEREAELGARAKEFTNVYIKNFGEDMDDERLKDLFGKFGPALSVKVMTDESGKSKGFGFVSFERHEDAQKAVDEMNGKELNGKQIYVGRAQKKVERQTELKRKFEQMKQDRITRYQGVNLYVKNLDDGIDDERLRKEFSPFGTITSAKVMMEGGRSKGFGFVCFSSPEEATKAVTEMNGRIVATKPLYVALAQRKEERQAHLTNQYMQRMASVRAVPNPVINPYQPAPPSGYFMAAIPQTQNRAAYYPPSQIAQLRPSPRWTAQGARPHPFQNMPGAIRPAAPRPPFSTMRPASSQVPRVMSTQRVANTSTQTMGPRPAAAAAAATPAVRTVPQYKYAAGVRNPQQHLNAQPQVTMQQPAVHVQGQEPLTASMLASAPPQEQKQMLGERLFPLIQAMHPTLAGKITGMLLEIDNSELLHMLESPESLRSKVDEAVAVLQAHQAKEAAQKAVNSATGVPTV
# 14-3-3 Bad PPI = inhibitors of 14-3-3 zeta/Bad binding, primary screen, biochemical, TR-FRET, bovine 14-3-3 zeta; TR-FRET 14-3-3zeta/Dy647-pBad peptide displacement, 1 h; inhibition, % at 21.7 µM; 220,000 tested, 0.71% active; AID 781, 2007;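 active = inhibition above about 70%, limit read from the data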;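 note: 0% = full 14-3-3 plus peptide FRET controls and 100% = background without 14-3-3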
# eIF4H FP inh = human eIF4H binding inhibitors, primary screen, translation initiation inhibitor project, biochemical, uHTS, fluorescence polarization | Eukaryotic translation initiation factor 4H (Homo sapiens), Q15056 | eIF4H fluorescence polarization binding assay | inhibition, % at 35 µM | 290,000 tested, 0.94% active;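 note: calls also rest on retests at 20 µM and on dose response follow-up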
# PABP polyA inh = PABP poly(A) RNA binding inhibitors, primary screen, biochemical, fluorescence polarization, uHTS; Polyadenylate-binding protein 1 (Homo sapiens), P11940; calls only at 35 µM; 290,000 tested, 1% active;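 note: calls also rest on retests at 20 µM and on dose response follow-up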
# eIF4E-4G inh = eIF4E–eIF4G protein interaction inhibitors, primary screen, biochemical, uHTS, TR-FRET, eIF4GI fragment; inhibition, % at 21.7 µM; TR-FRET eIF4E-eIF4GI(517-606) binding, 2 h; Eukaryotic translation initiation factor 4E (Mus musculus) + Eukaryotic translation …; 220,000 tested, 0.37% active;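 active = inhibition above about 30%, limit read from the data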;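 note: 0% = full FRET control wells and 100% = background wells lacking eIF4GI fragment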
# The depositor's hits bear a star; i = inactive; ? = inconclusive; / = no result shown; + = active, no number; [ ] = dose if it differs, or a comment. A selection: hits, their analogues and other compounds. The true share with any hit is near 1.9%. Unless noted, the rule behind the calls is not given here.
SMILES,PABP1 MLLE inh,14-3-3 Bad PPI,eIF4H FP inh,PABP polyA inh,eIF4E-4G inh
CCCCn1c(N)c(N(CCC(C)C)C(=O)c2cc(-c3ccco3)nc3ccccc23)c(=O)[nH]c1=O,4.1,/,59.6*,+,/
CC(C)CN1CCN(Cc2nc3ccccc3s2)CC1CCO (centres undefined),-14.7,-13.1,9.7,i,-5.3
O=C(NC(=S)Nc1ccc(Cc2ccncc2)cc1)c1ccccc1Cl,42.7*,-7.4,1.5,i,-4.2
Cc1cccc2c1N(C(=O)c1ccco1)C(C)(C)c1ssc(=S)c1-2,-1.6,-2.6,4.5,i,-6.2
O=S(=O)(c1ccc(NC(=S)Nc2ccccc2)cc1)N1CCOCC1,28.0,7.7,-7.4,i,3.1
COc1ccc(NC(=O)N(C)[C@H]2C[C@H]3c4[nH]c5ccc(-c6ccc(OC)cc6)cc5c4CCN3C[C@H]2[C@H](C)O)cc1,-33.5,/,/,/,/
CCN1C(=O)[C@H]2[C@@H](c3ccc(C(F)(F)F)cc3)N[C@]3(CCCN(Cc4ccc(Cl)cc4)C3=O)[C@H]2C1=O,12.9,/,/,/,/
OC(c1ccccc1)(c1nc(-c2ccccc2)cs1)C(F)(F)F (centres undefined),-1.0,/,/,/,/
CCN=C1NN=C(c2cc(C)n(CCc3ccccc3)c2C)CS1,-21.4,92.0*,13.5,i,11.7
O=C(NC1CCCCCC1)C(=S)NCc1ccccc1,24.4,-3.1,-1.8,i,-3.9
COc1ccc(-c2ccccc2)cc1NC(=O)C1(C)CCN1C(=O)C(C)C (centres undefined),-0.6,/,/,/,/
O=c1cc(N2CCN(c3ccc(F)cc3)CC2)[nH]c(=O)n1C1CCCCC1,12.5,5.8,1.1,i,1.1
N#CCN1CCN(CC(=O)Nc2ccc(OCc3ccccc3)cc2)CC1,1.9,2.1,-9.1,i,0.1
C/C(=N\NC(=S)Nc1cccc(C)c1)c1ccccc1,39.6*,-9.8,3.5,i,-3.7
CC(=O)N1C(=O)/C(=C2\SC(=S)N(c3c(C)n(C)n(-c4ccccc4)c3=O)C2=O)c2ccccc21,47.4*,4.3,-3.1,i,-2.0
CN(C)C(=O)c1cn(-c2ccc(Cl)cc2)c(=O)c2ccccc12,-10.5,1.7,2.5,i,1.9
Cc1ccc(-n2nc3cc(C)c(NC(=S)NC(=O)/C=C/c4ccco4)cc3n2)cc1,-4.6,-3.2,67.5*,+,4.8
Cn1c(SCc2ccc([N+](=O)[O-])cc2)nc2c(c1=O)SCC2,17.8,-7.2,+,+,2.1
Cn1nc(C(=O)NCCOc2ccccc2)c2ccccc2c1=O,16.7,74.7*,-0.9,i,-3.1
O=[N+]([O-])c1cc2c(cc1/C=N/n1c(-c3ccccc3)n[nH]c1=S)OCO2,-5.4,10.4,58.6*,i,22.1
COc1ccc(C2=CC(c3ccc(F)cc3)n3nnnc3N2)cc1 (centres undefined),45.5*,-4.7,-0.3,i,4.8
Nc1nnc(CC(=O)N/N=C/c2ccc(-c3ccc(F)cc3)o2)s1,-16.2,-4.7,-1.4,i,-9.0
COC(=O)c1ccc(CSc2n[nH]c(=S)s2)o1,-43.5,30.5,-11.4,i,33.0*
COc1ccc(NC(=O)/C=C/c2c(Cl)nc3ccccn23)cc1,-13.2,0.0,1.5*,+,2.2
O=C(Cn1cnc2ccccc21)c1ccccc1,2.7,/,-2.5,i,/
SMILES,PABP1 MLLE inh,14-3-3 Bad PPI,eIF4H FP inh,PABP polyA inh,eIF4E-4G inh
Cc1c(OC(C)C(=O)NCc2ccncc2)ccc2c3c(c(=O)oc12)CCCC3 (centres undefined),7.3,/,-2.7,i,/
COc1ccc(/C=C2\Oc3cc(OCC(=O)N4CCC[C@H]4CO)ccc3C2=O)c(OC)c1,-42.5,/,72.8,+,/
Cc1[nH]c2ccccc2c1N=Nc1ccccc1C(=O)O,-16.2,-6.1,98.7,+,-2.8
CCCCNC(=O)c1cc2c(=O)n3cccc(C)c3nc2n(Cc2ccccc2)c1=N,-7.6,74.8*,-2.1,i,5.5
O=C(NC1CCCCC1)C(c1ccncc1)N(C(=O)c1csnn1)c1ccccc1F (centres undefined),13.9,/,-7.0,i,/
Cc1ccc(C(=O)NCC2CCCN2S(=O)(=O)c2cccs2)cc1C (centres undefined),-3.0,/,/,/,/
CCC(Oc1ccc(C)cc1)C(=O)Nc1ccccc1C(=O)N1CCOCC1 (centres undefined),-0.2,/,-3.5,i,/
COc1ccc(CCn2c(O)cc3nn(-c4nc5ccccc5s4)c(=O)c-3c2C)cc1,-56.9,-27.5,68.0*,+,3.7
N#C/C(=C\c1c(N2CCN(Cc3ccccc3)CC2)nc2ccccn2c1=O)S(=O)(=O)c1ccccc1,-11.8,/,?,+,/
COc1cc2[nH]c(=S)n(NC(=O)c3ccccc3)c(=O)c2cc1OC,35.7*,-9.8,2.5,i,-3.8
CC1CC(C)CN(CC(=O)N2CCc3[nH]c4ccccc4c3C2)C1 (centres undefined),11.2,-4.7,125.9*,+,-5.9
COC(=O)c1ccc(N)cc1O,4.4,0.8,1.6,i,-0.2
Cc1onc(-c2c(F)cccc2Cl)c1C(=O)Nc1cc2cc([N+](=O)[O-])ccc2oc1=O,10.7,/,/,/,/
CCCCN1C[C@H](COC(=O)CCC)Oc2cccc(F)c2S1(=O)=O,0.8,/,/,/,/
CCCCNC(=O)C1(C)CCCCN1C(=O)c1ccc(OC)c(C(F)(F)F)c1 (centres undefined),12.7,/,/,/,/
Cc1cc(F)cc(-c2cc(C(=O)NCc3ccccn3)[nH]n2)c1,-3.3,/,/,/,/
Nc1nonc1-c1nc2ccccc2n1CC(=O)N/N=C/c1ccc(-c2cccc(C(=O)O)c2)o1,3.1,7.3,86.2*,+,6.0
COC(=O)CC(NC(=O)c1cccs1)c1ccc(OC)c(OC)c1 (centres undefined),-5.4,-7.7,7.7,i,1.0
CC1(C(=O)NC(=S)N(CCC#N)c2ccccc2)CC1(Cl)Cl (centres undefined),47.3*,-7.6,3.7,i,0.6
CN1CCN(S(=O)(=O)c2ccc(NC(=S)NC(=O)C(C)(C)C)cc2)CC1,40.2*,-12.8,-2.6,i,1.9
O=C(CCC1CCCC1)N1CCC(N2CCN(c3ccccc3)CC2)CC1,-2.8,38.6,-5.4,i,-8.4
OCC1CCCN(C(=S)Nc2ccc(Nc3ccccc3)cc2)C1 (centres undefined),-89.7,-11.7,?,+,-2.1
Cc1ccc2c(c1)N(C(=O)c1ccco1)C(C)(C)c1ssc(=S)c1-2,13.1,-12.2,+,+,-1.4
Cc1onc(-c2ccccc2Cl)c1C(=O)NC(=S)NCC(=O)c1ccccc1,10.8,-16.0,-5.8,i,-6.2
O=C(CNS(=O)(=O)c1ccc(Cl)c(C(F)(F)F)c1)NC1CCCCCC1,1.0,/,/,/,/
